# According to a collection of fitness landscapes (doi:10.1126/science.1257360):
# Over roughly 140,000 sequences, “enrichment ratio after two sorts for PhoP signalling” has its median near 0; the highest 2% begin near 11. The entries come from a sample that favours the highest values as a whole.
# B1: PhoQ; a variant is named by its letters at X, in order, P23837 (parent)
# chain: MKKLLRLFFPLSLRVRFLLATAAVVLVLSLAYGMVALIGYSVSFDKTTFRLLRGESNLFYTLAKWENNKLHVELPENIDKQSPTMTLIYDENGQLLWAQRDVPWLMKMIQPDWLKSNGFHEIEADVNDTSLLLSGDHSIQQQLQEVREDDDDAEMTHSVAVNVYPATSRMPKLTIVVVDTIPVELKSSYMVWSWFIYVLSANLLLVIPLLWVAAWWSLRPIEALAKEVRELEEHNRELLNPATTRELTSLVRNLNRLLKSERERYDKYRTTLTDLTHSLKTPLXXLQXXLRSLRSEKMSVSDAEPVMLEQISRISQQIGYYLHRASMRGGTLLSRELHPVAPLLDNLTSALNKVYQRKGVNISLDISPEISFVGEQNDFVEVMGNVLDNACKYCLEFVEISARQTDEHLYIVVEDDGPGIPLSKREVIFDRGQRVDTLRPGQGVGLAVAREITEQYEGKIVAGESMLGGARMEVIFGRQHSAPKDE
# Variants of: B1
# Assay: enrichment ratio after two sorts for PhoP signalling (ratio (wild type AVST 3.29)); higher = more functional
# Conditions: with PhoP (E. coli)
row,Variant,enrichment ratio
1,KTHN,≤ 0.25
2,SPNA,≤ 0.25
3,NRQT,≤ 0.25
4,APHK,≤ 0.25
5,IMQV,≤ 0.25
6,LPRC,≤ 0.25
7,EVLG,≤ 0.25
8,WISS,≤ 0.25
9,TISC,15
10,TINL,9.31
11,TIEG,11.8
12,RISC,≤ 0.25
13,TIMG,3.15
14,PSEG,≤ 0.25
15,TISS,11.9
16,WISC,≤ 0.25
17,TISA,10.6
18,TINN,12.6
19,RINN,≤ 0.25
20,WFHG,≤ 0.25
21,MFFV,≤ 0.25
22,SPGL,≤ 0.25
23,VISE,≤ 0.25
24,FCRN,≤ 0.25

row,Variant,enrichment ratio
1,RIAN,≤ 0.25
2,TIYV,16.6
3,TIWV,≤ 0.25
4,TIKH,≤ 0.25
5,TITV,15.1
6,TIQN,5.05
7,TIQH,12.6
8,TIFI,0.264
9,TIMV,1.5
10,WITV,≤ 0.25
11,TIAN,19.6
12,TIDV,≤ 0.25
13,PPYV,≤ 0.25
14,EETS,≤ 0.25
15,VSPI,≤ 0.25
16,TINK,7.27
17,TITC,12.2
18,TIGS,15
19,TIQQ,16.4
20,TIVK,≤ 0.25
21,TIAA,12
22,TIFA,≤ 0.25
23,AIAA,9.24
24,TIFP,≤ 0.25

row,Variant,enrichment ratio
1,TIAD,≤ 0.25
2,TIFC,≤ 0.25
3,TIQP,≤ 0.25
4,AMHL,≤ 0.25
5,PQHY,≤ 0.25
6,EMES,≤ 0.25
7,LHSI,≤ 0.25
8,LTDV,≤ 0.25
9,PMYR,≤ 0.25
10,LERK,≤ 0.25
11,TIGD,11.6
12,TIRI,2.01
13,WIQR,≤ 0.25
14,TINT,4.95
15,TIMD,≤ 0.25
16,TITH,1.26
17,TINH,34.4
18,TIQR,16
19,TITD,≤ 0.25
20,RIEH,≤ 0.25
21,TIGR,5.97
22,TIEH,27.9
23,FADQ,≤ 0.25
24,MASY,≤ 0.25

row,Variant,enrichment ratio
1,PWSE,≤ 0.25
2,ECDR,≤ 0.25
3,AKEC,≤ 0.25
4,PVAT,≤ 0.25
5,GGSV,23.9
6,GISV,11.2
7,MGSK,≤ 0.25
8,MGSV,15.6
9,MGWR,≤ 0.25
10,RGSV,≤ 0.25
11,TGSV,17.2
12,YHSV,≤ 0.25
13,GNSV,8.29
14,NGSV,≤ 0.25
15,NISV,3.96
16,GIMV,2.38
17,YIFP,≤ 0.25
18,IYDW,≤ 0.25
19,LKWY,≤ 0.25
20,FTWQ,≤ 0.25
21,GANW,≤ 0.25
22,GAMI,18.9
23,GEMS,4.64
24,GEMI,84

row,Variant,enrichment ratio
1,GAMV,≤ 0.25
2,GEMD,≤ 0.25
3,HTQK,≤ 0.25
4,QEKV,≤ 0.25
5,MKDS,≤ 0.25
6,VMDC,≤ 0.25
7,HYLA,≤ 0.25
8,SGAT,5.6
9,TSAI,16.9
10,SHAI,≤ 0.25
11,RGAI,≤ 0.25
12,TGAI,12.3
13,SGKR,≤ 0.25
14,KSAI,≤ 0.25
15,SGAI,12.3
16,NHAI,≤ 0.25
17,NSAI,0.375
18,CFAI,≤ 0.25
19,THAI,14.8
20,HRPD,≤ 0.25
21,FYDW,≤ 0.25
22,TKHK,≤ 0.25
23,AFWS,≤ 0.25
24,EVSQ,≤ 0.25

row,Variant,enrichment ratio
1,SCCW,5.25
2,TARR,0.314
3,PTWW,≤ 0.25
4,ADAI,4.82
5,TDAI,13.6
6,KDAI,≤ 0.25
7,TQFC,8.5
8,TQTK,≤ 0.25
9,TQTC,18.9
10,TQTM,22.5
11,GQTM,≤ 0.25
12,NQSC,≤ 0.25
13,FQTM,≤ 0.25
14,TQTA,5.01
15,TQSC,15.3
16,FPER,≤ 0.25
17,LWDG,≤ 0.25
18,AHGV,≤ 0.25
19,AEGV,17.5
20,AMGV,≤ 0.25
21,AEHV,≤ 0.25
22,AGGV,11.4
23,AIGV,≤ 0.25
24,VYHA,≤ 0.25

row,Variant,enrichment ratio
1,ALVG,1.71
2,HEES,≤ 0.25
3,LAFL,2.72
4,AFDH,≤ 0.25
5,ACVN,31.5
6,ACPN,≤ 0.25
7,ACTM,11.9
8,ACNL,≤ 0.25
9,ACIM,30.7
10,ACGM,≤ 0.25
11,ALVN,13.7
12,ALQN,≤ 0.25
13,ACTI,5.16
14,ACTC,4.29
15,ALNL,1.07
16,ACWM,≤ 0.25
17,NDFR,2.54
18,FPHA,≤ 0.25
19,HDNY,≤ 0.25
20,QCKR,≤ 0.25
21,LDKY,≤ 0.25
22,YWPF,≤ 0.25
23,DPVE,≤ 0.25
24,NGRY,≤ 0.25

row,Variant,enrichment ratio
1,ACAT,0.287
2,ACAM,30.7
3,ATVN,19.4
4,ACAE,15.5
5,ACAN,15.5
6,ACRM,≤ 0.25
7,KCAE,≤ 0.25
8,ACAK,0.412
9,ACQN,≤ 0.25
10,YTVN,≤ 0.25
11,ATPN,≤ 0.25
12,ACAV,3.32
13,CLIL,≤ 0.25
14,RMFK,≤ 0.25
15,PFPY,≤ 0.25
16,RDQR,≤ 0.25
17,IEIS,≤ 0.25
18,IVGI,≤ 0.25
19,EILP,≤ 0.25
20,ACVM,12.1
21,ACNM,≤ 0.25
22,ACPM,0.39
23,PFDF,≤ 0.25
24,HKVI,≤ 0.25

row,Variant,enrichment ratio
1,TKVH,12.3
2,TKVK,≤ 0.25
3,AKVQ,2.82
4,TKVG,1.43
5,TKVQ,11.7
6,TKVA,18.4
7,HKVH,≤ 0.25
8,MKVH,≤ 0.25
9,AKVI,5.34
10,TKVI,30.1
11,KKVQ,≤ 0.25
12,RIDW,≤ 0.25
13,SRWP,≤ 0.25
14,PCHL,≤ 0.25
15,IMSS,≤ 0.25
16,RNRM,≤ 0.25
17,QWVH,≤ 0.25
18,AEDM,≤ 0.25
19,YQHC,≤ 0.25
20,TKMA,20.5
21,HKMA,≤ 0.25
22,MKVM,≤ 0.25
23,AKVV,11
24,TKVM,36.7

row,Variant,enrichment ratio
1,HKVV,≤ 0.25
2,TKVV,16.7
3,MEMA,≤ 0.25
4,AKVM,≤ 0.25
5,TEIA,5.22
6,RVAC,≤ 0.25
7,LPRF,≤ 0.25
8,VFWD,≤ 0.25
9,DAPE,≤ 0.25
10,QDDV,≤ 0.25
11,KLGH,≤ 0.25
12,NHSH,≤ 0.25
13,VEGH,≤ 0.25
14,TCGP,1.63
15,HFGH,≤ 0.25
16,THGH,13.1
17,TLGP,≤ 0.25
18,TCGH,23.5
19,TLGH,12.5
20,SHSH,0.368
21,THSH,12.3
22,KSGH,≤ 0.25
23,NPCL,≤ 0.25
24,WFFE,≤ 0.25

row,Variant,enrichment ratio
1,IMHM,≤ 0.25
2,NGPM,≤ 0.25
3,PILN,≤ 0.25
4,REPM,≤ 0.25
5,FADW,≤ 0.25
6,TMGH,15.3
7,TMTH,9.92
8,TMGP,≤ 0.25
9,STKH,≤ 0.25
10,TTGM,28.6
11,TTGD,0.456
12,MCGV,13.4
13,MCYL,13
14,MNYL,12
15,KLYL,≤ 0.25
16,MNNL,0.29
17,YTGM,≤ 0.25
18,MMGV,≤ 0.25
19,MEGV,≤ 0.25
20,MEYL,3.47
21,MLYL,10.2
22,DQFA,≤ 0.25
23,KQAS,≤ 0.25
24,PFKG,≤ 0.25

row,Variant,enrichment ratio
1,NGPW,≤ 0.25
2,AAVK,≤ 0.25
3,MCWM,16.4
4,TAHM,14.1
5,KAHM,≤ 0.25
6,MCCK,≤ 0.25
7,MCVA,≤ 0.25
8,NAHM,≤ 0.25
9,MCYK,≤ 0.25
10,MCDS,≤ 0.25
11,MCWI,18.3
12,MCYI,27.7
13,MCRM,≤ 0.25
14,MCAY,4.41
15,LMRM,≤ 0.25
16,TVRL,0.897
17,LALM,8.02
18,FHFV,≤ 0.25
19,EESR,≤ 0.25
20,ICAM,17.4
21,KCGM,≤ 0.25
22,ICWM,≤ 0.25
23,FVHM,≤ 0.25
24,TGGM,≤ 0.25

row,Variant,enrichment ratio
1,ICGM,≤ 0.25
2,MKAM,≤ 0.25
3,KCAM,≤ 0.25
4,MAHM,14.7
5,THGM,12.3
6,MCAM,12.2
7,FDHM,≤ 0.25
8,GDQT,≤ 0.25
9,TWQT,≤ 0.25
10,IVCI,≤ 0.25
11,MCAK,21.4
12,MAAK,≤ 0.25
13,MCGM,12.2
14,MKFL,0.755
15,MCDM,≤ 0.25
16,MLWM,≤ 0.25
17,MLAM,15.5
18,MNFL,14.1
19,MCVM,≤ 0.25
20,MLNM,≤ 0.25
21,MKAK,≤ 0.25
22,TNFL,≤ 0.25
